Measured values from PubChem BioAssay AID1159580 (chemical genetic matrix, 2015).
About 2,000 (36%) of roughly 5,500 compounds were called active. Inconclusive results (about 18%) are left out. No stated cut-off is given here; in the data, active means normalized growth mostly below about 0.91 (no sharp cut-off); inconclusive means no clear call, values can overlap the other calls; inactive means mostly above about 0.92. The list shows a part of the results.

Assay: chemical genetic growth profiling, strain panel (AID 1159580);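 further: tested at 20 µM; growth read once vehicle control cultures reached saturation at 30 °C; 1 = growth at the plate median or of vehicle wells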
Settings: growth OD

Measured: normalized growth

CCC(C(=O)O)c1ccccc1 (configuration not stated)
inactive: S. cerevisiae deletion strains, locus YJR075W, strain HOC1, stronger effect = lower value 1 | S. cerevisiae deletion strains, locus YKL009W, strain mrt4, stronger effect = lower value 1.01 | S. cerevisiae deletion strains, locus YKL068W, stronger effect = lower value 0.976 | S. cerevisiae deletion strains, locus YKL085W, strain MDH1 (second series), stronger effect = lower value 0.981 | S. cerevisiae deletion strains, locus YKL085W, strain MDH1, stronger effect = lower value 0.981 | S. cerevisiae deletion strains, locus YKL160W, strain elf1, stronger effect = lower value 0.996 | S. cerevisiae deletion strains, locus YKL190W, strain CNB1, stronger effect = lower value 1.01 | S. cerevisiae deletion strains, locus YKR001C, strain vps1, stronger effect = lower value 0.987 | S. cerevisiae deletion strains, locus YKR026C, strain gcn3, stronger effect = lower value 0.99 | S. cerevisiae deletion strains, locus YKR091W, strain srl3, stronger effect = lower value 0.99 | S. cerevisiae deletion strains, locus YLL001W, strain dnm1, stronger effect = lower value 0.986 | S. cerevisiae deletion strains, locus YLL026W, stronger effect = lower value 0.977 | S. cerevisiae deletion strains, locus YLL041C, strain sdh2, stronger effect = lower value 1 | S. cerevisiae deletion strains, locus YLR027C, strain aat2, stronger effect = lower value 1 | S. cerevisiae deletion strains, locus YLR039C, strain RIC1, stronger effect = lower value 0.958 | S. cerevisiae deletion strains, locus YLR058C, strain SHM2, stronger effect = lower value 1 | S. cerevisiae deletion strains, locus YLR102C, strain apc9, stronger effect = lower value 0.995 | S. cerevisiae deletion strains, locus YLR113W, strain HOG1, stronger effect = lower value 0.912 | S. cerevisiae deletion strains, locus YLR221C, strain rsa3, stronger effect = lower value 0.992 | S. cerevisiae deletion strains, locus YLR258W, strain gsy2, stronger effect = lower value 1 | S. cerevisiae deletion strains, locus YLR262C, strain YPT6 (second series), stronger effect = lower value 1.01 | S. cerevisiae deletion strains, locus YLR262C, strain YPT6, stronger effect = lower value 0.966 | S. cerevisiae deletion strains, locus YLR268W, strain sec22, stronger effect = lower value 1.01 | S. cerevisiae deletion strains, locus YLR320W, strain mms22, stronger effect = lower value 0.989 | S. cerevisiae deletion strains, locus YLR330W, strain CHS5, stronger effect = lower value 1 | S. cerevisiae deletion strains, locus YLR342W, strain FKS1 (second series), stronger effect = lower value 0.994 | S. cerevisiae deletion strains, locus YLR342W, strain FKS1, stronger effect = lower value 0.998 | S. cerevisiae deletion strains, locus YLR357W, strain rsc2, stronger effect = lower value 0.951 | S. cerevisiae deletion strains, locus YLR370C, strain arc18, stronger effect = lower value 0.977 | S. cerevisiae deletion strains, locus YLR371W, strain rom2, stronger effect = lower value 1.01 | S. cerevisiae deletion strains, locus YLR384C, strain iki3, stronger effect = lower value 0.97 | S. cerevisiae deletion strains, locus YLR418C, strain cdc73, stronger effect = lower value 1.03 | S. cerevisiae deletion strains, locus YML016C, strain PPZ1, stronger effect = lower value 1 | S. cerevisiae deletion strains, locus YML032C, strain rad52, stronger effect = lower value 0.997 | S. cerevisiae deletion strains, locus YML120C, strain ndi1, stronger effect = lower value 0.979 | S. cerevisiae deletion strains, locus YML124C, strain tub3, stronger effect = lower value 1 | S. cerevisiae deletion strains, locus YMR058W, strain fet3, stronger effect = lower value 0.986 | S. cerevisiae deletion strains, locus YMR078C, strain ctf18, stronger effect = lower value 0.996 | S. cerevisiae deletion strains, locus YMR125W, strain sto1, stronger effect = lower value 0.977 | S. cerevisiae deletion strains, locus YMR129W, stronger effect = lower value 0.992 | S. cerevisiae deletion strains, locus YMR205C, strain PFK2, stronger effect = lower value 0.996 | S. cerevisiae deletion strains, locus YMR223W, strain ubp8, stronger effect = lower value 1 | S. cerevisiae deletion strains, locus YMR231W, strain pep5, stronger effect = lower value 0.992 | S. cerevisiae deletion strains, locus YMR263W, strain SAP30, stronger effect = lower value 1.01 | S. cerevisiae deletion strains, locus YMR307W, strain GAS1, stronger effect = lower value 1.07 | S. cerevisiae deletion strains, locus YNL067W, strain RPL9B, stronger effect = lower value 1.03 | S. cerevisiae deletion strains, locus YNL071W, strain lat1, stronger effect = lower value 0.989 | S. cerevisiae deletion strains, locus YNL128W, strain TEP1, stronger effect = lower value 1.02 | S. cerevisiae deletion strains, locus YNL153C, strain GIM3, stronger effect = lower value 1 | S. cerevisiae deletion strains, locus YNL183C, strain NPR1, stronger effect = lower value 0.905 | S. cerevisiae deletion strains, locus YNL209W, strain ssb2, stronger effect = lower value 0.989 | S. cerevisiae deletion strains, locus YNL233W, strain BNI4, stronger effect = lower value 0.999 | S. cerevisiae deletion strains, locus YNL248C, strain rpa49, stronger effect = lower value 0.984 | S. cerevisiae deletion strains, locus YNL250W, strain rad50, stronger effect = lower value 0.975 | S. cerevisiae deletion strains, locus YNL271C, strain bni1, stronger effect = lower value 0.988 | S. cerevisiae deletion strains, locus YNL298W, strain CLA4, stronger effect = lower value 0.989 | S. cerevisiae deletion strains, locus YNL307C, strain MCK1, stronger effect = lower value 0.999 | S. cerevisiae deletion strains, locus YNL322C, strain KRE1 (second series), stronger effect = lower value 0.972 | S. cerevisiae deletion strains, locus YNL322C, strain KRE1, stronger effect = lower value 1 | S. cerevisiae deletion strains, locus YNR049C, strain mso1, stronger effect = lower value 1.01 | S. cerevisiae deletion strains, locus YNR052C, strain pop2, stronger effect = lower value 0.99 | S. cerevisiae deletion strains, locus YOL006C, strain TOP1, stronger effect = lower value 1.03 | S. cerevisiae deletion strains, locus YOL012C, strain htz1 2.17 | S. cerevisiae deletion strains, locus YOL147C, strain pex11, stronger effect = lower value 0.998 | S. cerevisiae deletion strains, locus YOR001W, strain rrp6, stronger effect = lower value 0.974 | S. cerevisiae deletion strains, locus YOR061W, strain CKA2, stronger effect = lower value 1 | S. cerevisiae deletion strains, locus YOR069W, strain VPS5, stronger effect = lower value 1 | S. cerevisiae deletion strains, locus YOR070C, strain gyp1, stronger effect = lower value 0.976 | S. cerevisiae deletion strains, locus YOR080W, strain dia2, stronger effect = lower value 0.984 | S. cerevisiae deletion strains, locus YOR083W, strain WHI5, stronger effect = lower value 0.994 | S. cerevisiae deletion strains, locus YOR106W, strain vam3, stronger effect = lower value 0.989 | S. cerevisiae deletion strains, locus YOR136W, strain idh2, stronger effect = lower value 1.01 | S. cerevisiae deletion strains, locus YOR144C, strain elg1, stronger effect = lower value 0.999 | S. cerevisiae deletion strains, locus YOR184W, strain ser1, stronger effect = lower value 0.992 | S. cerevisiae deletion strains, locus YOR231W, strain MKK1, stronger effect = lower value 0.951 | S. cerevisiae deletion strains, locus YOR265W, strain rbl2, stronger effect = lower value 1 | S. cerevisiae deletion strains, locus YOR270C, strain vph1, stronger effect = lower value 1.02 | S. cerevisiae deletion strains, locus YOR290C, strain snf2, stronger effect = lower value 0.976 | S. cerevisiae deletion strains, locus YOR316C, strain cot1, stronger effect = lower value 1 | S. cerevisiae deletion strains, locus YPL051W, strain arl3, stronger effect = lower value 0.964 | S. cerevisiae deletion strains, locus YPL055C, strain LGE1, stronger effect = lower value 1.03 | S. cerevisiae deletion strains, locus YPL078C, strain atp4, stronger effect = lower value 0.974 | S. cerevisiae deletion strains, locus YPL106C, strain sse1, stronger effect = lower value 0.97 | S. cerevisiae deletion strains, locus YPL240C, strain hsp82, stronger effect = lower value 0.988 | S. cerevisiae deletion strains, locus YPL241C, strain CIN2, stronger effect = lower value 1.01 | S. cerevisiae deletion strains, locus YPL256C, strain CLN2, stronger effect = lower value 0.907 | S. cerevisiae deletion strains, locus YPR119W, strain clb2, stronger effect = lower value 0.994 | S. cerevisiae deletion strains, locus YPR141C, strain kar3, stronger effect = lower value 0.976 | S. cerevisiae deletion strains, locus YPR163C, strain tif3, stronger effect = lower value 1 | S. cerevisiae deletion strains, locus YPR167C, strain met16, stronger effect = lower value 0.999 | S. cerevisiae deletion strains, strain wtn01, stronger effect = lower value 0.999 | S. cerevisiae strains, strain wild type, stronger effect = lower value 1
